# Tests used:
# Assay in all cases: DAPPL (digital affinity profiling via proximity ligation, sequencing); 10 mM Tris-HCl pH 7.5, 50 mM NaCl, 1 mM DTT, 4% glycerol, room temperature, 30 min; GST-TFs on glutathione beads, 16-mer random dsDNA library, 0.1% formaldehyde crosslink after washing; high values mean tight binding
# FEV = target: T1, FEV (Homo sapiens, UniProt Q99581 1-238); details: protein: recombinant; tags: N-terminal GST; dsDNA, one strand shown
# T1 sequence: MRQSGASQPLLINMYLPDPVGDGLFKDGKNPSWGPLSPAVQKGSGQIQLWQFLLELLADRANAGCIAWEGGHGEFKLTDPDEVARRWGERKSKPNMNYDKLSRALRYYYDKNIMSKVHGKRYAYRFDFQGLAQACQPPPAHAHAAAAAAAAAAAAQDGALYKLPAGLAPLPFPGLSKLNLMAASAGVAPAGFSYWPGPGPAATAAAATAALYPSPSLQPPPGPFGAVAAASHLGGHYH
# Summary of the method: (§1)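 Yeast served to express human transcription factors as GST fusions, which were then captured on glutathione beads and labelled with DNA barcodes. Pooled with a tag-only sample, they were incubated with 200 nmole of a 16-mer random double-stranded DNA library for 30 min at room temperature in Tris/NaCl/DTT/glycerol buffer, washed, crosslinked with 0.1% formaldehyde, ligated by proximity, amplified by PCR and sequenced. Dividing each hexamer's read frequency for a factor by its frequency for the tag-only sample gives the binding signal.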
# ETV5 = ETV5 (Homo sapiens, UniProt P41161 1-510); details: protein: recombinant; tags: N-terminal GST; dsDNA, one strand shown
# Summary of the method: as §1
# HSF1 = HSF1 (Homo sapiens, UniProt Q00613 1-529); details: protein: recombinant; tags: N-terminal GST; chain copies: 3; dsDNA, one strand shown
# Summary of the method: as §1
# SPIC = target: T2, SPIC (Homo sapiens, UniProt Q8N5J4 1-248); details: protein: recombinant; tags: N-terminal GST; dsDNA, one strand shown
# T2 sequence: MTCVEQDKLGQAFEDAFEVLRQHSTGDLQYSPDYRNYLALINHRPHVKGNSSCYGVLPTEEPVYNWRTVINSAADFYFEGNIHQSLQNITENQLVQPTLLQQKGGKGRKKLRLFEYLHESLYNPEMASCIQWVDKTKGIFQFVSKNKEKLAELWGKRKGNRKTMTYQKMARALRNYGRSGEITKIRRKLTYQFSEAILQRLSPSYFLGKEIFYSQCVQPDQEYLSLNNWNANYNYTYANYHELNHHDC
# Summary of the method: as §1
# ELF4 = ELF4 (Homo sapiens, UniProt Q99607 1-663); details: protein: recombinant; tags: N-terminal GST; dsDNA, one strand shown
# Summary of the method: as §1
# ELK4 = target: T3, ELK4 (Homo sapiens, UniProt P28324-2 1-405); details: protein: recombinant; tags: N-terminal GST; dsDNA, one strand shown
# T3 sequence: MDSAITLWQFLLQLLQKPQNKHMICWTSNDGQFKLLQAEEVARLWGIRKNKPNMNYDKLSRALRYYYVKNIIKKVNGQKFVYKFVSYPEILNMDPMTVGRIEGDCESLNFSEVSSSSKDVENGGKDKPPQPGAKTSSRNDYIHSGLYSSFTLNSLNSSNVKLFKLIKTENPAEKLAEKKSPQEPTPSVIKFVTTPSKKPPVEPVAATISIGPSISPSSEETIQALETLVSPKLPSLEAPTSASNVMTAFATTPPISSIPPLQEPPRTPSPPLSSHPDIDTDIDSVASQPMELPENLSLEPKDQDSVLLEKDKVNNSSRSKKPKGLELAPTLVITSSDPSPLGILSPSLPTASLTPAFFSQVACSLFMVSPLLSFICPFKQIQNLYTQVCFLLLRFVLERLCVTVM
# Summary of the method: as §1
# ETV2 = target: T4, ETV2 (Homo sapiens, UniProt O00321 1-342); details: protein: recombinant; tags: N-terminal GST; dsDNA, one strand shown
# T4 sequence: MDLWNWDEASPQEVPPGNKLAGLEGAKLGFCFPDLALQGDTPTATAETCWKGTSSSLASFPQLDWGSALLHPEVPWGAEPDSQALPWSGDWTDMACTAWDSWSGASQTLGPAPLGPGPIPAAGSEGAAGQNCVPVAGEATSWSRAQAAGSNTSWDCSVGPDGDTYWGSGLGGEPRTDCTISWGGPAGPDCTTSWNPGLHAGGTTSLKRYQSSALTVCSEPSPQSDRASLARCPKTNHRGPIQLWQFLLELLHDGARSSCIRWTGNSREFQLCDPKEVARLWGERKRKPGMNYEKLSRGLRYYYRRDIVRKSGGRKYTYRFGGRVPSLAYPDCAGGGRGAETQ
# Summary of the method: as §1
# ELF3 = target: T5, ELF3 (Homo sapiens, UniProt P78545 1-371); details: protein: recombinant; tags: N-terminal GST; dsDNA, one strand shown
# T5 sequence: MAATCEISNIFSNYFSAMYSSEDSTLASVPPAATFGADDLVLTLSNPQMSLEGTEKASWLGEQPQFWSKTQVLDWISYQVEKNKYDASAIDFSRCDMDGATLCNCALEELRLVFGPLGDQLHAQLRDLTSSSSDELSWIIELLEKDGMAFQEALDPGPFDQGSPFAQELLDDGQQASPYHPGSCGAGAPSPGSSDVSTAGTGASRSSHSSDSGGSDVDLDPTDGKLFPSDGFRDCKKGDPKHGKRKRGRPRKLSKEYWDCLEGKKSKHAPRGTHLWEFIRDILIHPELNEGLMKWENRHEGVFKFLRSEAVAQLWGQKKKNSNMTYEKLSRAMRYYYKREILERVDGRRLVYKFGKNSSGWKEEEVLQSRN
# Summary of the method: as §1
# CRX = CRX (Homo sapiens, UniProt O43186 1-299); details: protein: recombinant; tags: N-terminal GST; dsDNA, one strand shown
# Summary of the method: as §1
# ETV1 = ETV1 (Homo sapiens, UniProt P50549 1-477); details: protein: recombinant; tags: N-terminal GST; dsDNA, one strand shown
# Summary of the method: as §1
# ERF = target: T6, ERF (Homo sapiens, UniProt P50548 1-548); details: protein: recombinant; tags: N-terminal GST; dsDNA, one strand shown
# T6 sequence: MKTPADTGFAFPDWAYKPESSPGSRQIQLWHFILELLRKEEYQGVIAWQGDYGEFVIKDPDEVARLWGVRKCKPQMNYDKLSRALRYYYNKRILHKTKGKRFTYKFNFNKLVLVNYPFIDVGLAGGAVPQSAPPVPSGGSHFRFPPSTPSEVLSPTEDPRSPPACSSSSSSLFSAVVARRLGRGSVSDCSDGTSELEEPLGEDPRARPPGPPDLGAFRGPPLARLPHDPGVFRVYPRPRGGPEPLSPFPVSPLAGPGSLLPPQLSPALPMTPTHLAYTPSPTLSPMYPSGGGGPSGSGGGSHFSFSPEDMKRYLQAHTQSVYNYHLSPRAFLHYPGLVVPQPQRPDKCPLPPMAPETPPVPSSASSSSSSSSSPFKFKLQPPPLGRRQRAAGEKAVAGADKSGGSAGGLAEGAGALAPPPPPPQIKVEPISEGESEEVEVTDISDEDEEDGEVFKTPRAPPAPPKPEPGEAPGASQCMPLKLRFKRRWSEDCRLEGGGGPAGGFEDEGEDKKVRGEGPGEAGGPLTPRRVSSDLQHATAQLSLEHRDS
# Summary of the method: as §1
# ETV3L = target: T7, ETV3L (Homo sapiens, UniProt Q6ZN32 1-361); details: protein: recombinant; tags: N-terminal GST; dsDNA, one strand shown
# T7 sequence: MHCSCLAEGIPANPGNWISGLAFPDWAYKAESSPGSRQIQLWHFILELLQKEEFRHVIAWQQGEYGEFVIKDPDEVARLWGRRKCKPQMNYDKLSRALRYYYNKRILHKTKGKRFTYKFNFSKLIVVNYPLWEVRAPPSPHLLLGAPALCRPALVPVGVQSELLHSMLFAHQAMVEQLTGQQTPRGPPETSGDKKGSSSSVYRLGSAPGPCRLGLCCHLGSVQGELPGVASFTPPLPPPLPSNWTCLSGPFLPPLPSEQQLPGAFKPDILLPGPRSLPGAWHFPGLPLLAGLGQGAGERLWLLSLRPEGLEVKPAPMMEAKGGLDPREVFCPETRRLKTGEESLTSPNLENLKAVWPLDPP
# Summary of the method: as §1
# ETS2 = target: T8, ETS2 (Homo sapiens, UniProt P15036 1-469); details: protein: recombinant; tags: N-terminal GST; dsDNA, one strand shown
# T8 sequence: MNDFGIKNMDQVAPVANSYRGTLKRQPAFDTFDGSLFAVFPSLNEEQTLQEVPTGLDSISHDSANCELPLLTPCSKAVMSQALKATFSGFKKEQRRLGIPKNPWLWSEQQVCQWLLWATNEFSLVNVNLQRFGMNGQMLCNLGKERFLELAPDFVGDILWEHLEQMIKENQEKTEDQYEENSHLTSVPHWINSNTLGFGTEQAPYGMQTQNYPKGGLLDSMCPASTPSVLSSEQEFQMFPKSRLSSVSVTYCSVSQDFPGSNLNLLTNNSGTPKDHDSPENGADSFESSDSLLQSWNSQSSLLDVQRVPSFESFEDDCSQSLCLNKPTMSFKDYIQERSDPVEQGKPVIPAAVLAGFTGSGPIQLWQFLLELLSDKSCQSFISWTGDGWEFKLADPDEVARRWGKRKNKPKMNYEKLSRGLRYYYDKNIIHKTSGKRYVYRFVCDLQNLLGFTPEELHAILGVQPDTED
# Summary of the method: as §1
# SPDEF = target: T9, SPDEF (Homo sapiens, UniProt O95238 1-335); details: protein: recombinant; tags: N-terminal GST; dsDNA, one strand shown
# T9 sequence: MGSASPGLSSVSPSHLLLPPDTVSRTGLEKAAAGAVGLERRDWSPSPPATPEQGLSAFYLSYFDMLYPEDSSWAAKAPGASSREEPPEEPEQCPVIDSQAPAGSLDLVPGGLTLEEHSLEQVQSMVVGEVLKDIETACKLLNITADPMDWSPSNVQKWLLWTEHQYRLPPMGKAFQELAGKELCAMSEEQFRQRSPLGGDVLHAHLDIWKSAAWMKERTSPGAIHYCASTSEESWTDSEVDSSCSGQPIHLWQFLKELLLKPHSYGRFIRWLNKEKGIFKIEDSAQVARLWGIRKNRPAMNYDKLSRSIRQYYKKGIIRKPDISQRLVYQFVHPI
# Summary of the method: as §1
# ETV7 = target: T10, ETV7 (Homo sapiens, UniProt Q9Y603 1-341); details: protein: recombinant; tags: N-terminal GST; dsDNA, one strand shown
# T10 sequence: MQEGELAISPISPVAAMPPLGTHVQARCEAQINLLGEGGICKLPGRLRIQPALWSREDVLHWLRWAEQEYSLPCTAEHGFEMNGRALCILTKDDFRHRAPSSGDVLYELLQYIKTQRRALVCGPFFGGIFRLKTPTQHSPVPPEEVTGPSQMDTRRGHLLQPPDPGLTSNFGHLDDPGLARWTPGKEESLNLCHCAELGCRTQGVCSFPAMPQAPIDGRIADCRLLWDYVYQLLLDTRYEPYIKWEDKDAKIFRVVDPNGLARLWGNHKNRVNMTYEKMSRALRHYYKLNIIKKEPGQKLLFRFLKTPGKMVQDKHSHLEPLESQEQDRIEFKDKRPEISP
# Summary of the method: as §1
# ELF5 = target: T11, ELF5 (Homo sapiens, UniProt Q9UKW6-2 1-255); details: protein: recombinant; tags: N-terminal GST; dsDNA, one strand shown
# T11 sequence: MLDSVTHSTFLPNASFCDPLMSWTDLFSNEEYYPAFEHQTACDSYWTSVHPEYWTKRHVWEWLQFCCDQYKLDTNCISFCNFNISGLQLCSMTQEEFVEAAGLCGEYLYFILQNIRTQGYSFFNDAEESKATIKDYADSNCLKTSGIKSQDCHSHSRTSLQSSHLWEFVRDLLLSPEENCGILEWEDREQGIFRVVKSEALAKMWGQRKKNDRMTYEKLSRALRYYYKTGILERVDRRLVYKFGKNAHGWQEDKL
# Summary of the method: as §1
# ETV3 = target: T12, ETV3 (Homo sapiens, UniProt P41162-2 1-143); details: protein: recombinant; tags: N-terminal GST; dsDNA, one strand shown
# T12 sequence: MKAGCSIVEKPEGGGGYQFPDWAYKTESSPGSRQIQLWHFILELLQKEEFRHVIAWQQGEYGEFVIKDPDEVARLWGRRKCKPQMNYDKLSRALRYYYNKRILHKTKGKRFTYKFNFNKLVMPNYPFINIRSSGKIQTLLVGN
# Summary of the method: as §1
# ETV6 = ETV6 (Homo sapiens, UniProt P41212 1-452); details: protein: recombinant; tags: N-terminal GST; dsDNA, one strand shown
# Summary of the method: as §1
# Sequence of CRX (O43186 whole entry): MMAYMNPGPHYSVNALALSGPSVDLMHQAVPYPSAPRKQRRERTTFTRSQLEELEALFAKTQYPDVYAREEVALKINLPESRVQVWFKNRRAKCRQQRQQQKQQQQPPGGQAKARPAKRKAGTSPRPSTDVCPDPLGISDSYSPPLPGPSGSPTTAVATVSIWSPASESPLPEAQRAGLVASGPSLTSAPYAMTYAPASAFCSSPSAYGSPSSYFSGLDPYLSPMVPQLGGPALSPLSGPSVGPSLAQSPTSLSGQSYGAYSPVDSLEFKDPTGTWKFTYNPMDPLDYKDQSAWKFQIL
# Sequence of ELF4 (Q99607 whole entry): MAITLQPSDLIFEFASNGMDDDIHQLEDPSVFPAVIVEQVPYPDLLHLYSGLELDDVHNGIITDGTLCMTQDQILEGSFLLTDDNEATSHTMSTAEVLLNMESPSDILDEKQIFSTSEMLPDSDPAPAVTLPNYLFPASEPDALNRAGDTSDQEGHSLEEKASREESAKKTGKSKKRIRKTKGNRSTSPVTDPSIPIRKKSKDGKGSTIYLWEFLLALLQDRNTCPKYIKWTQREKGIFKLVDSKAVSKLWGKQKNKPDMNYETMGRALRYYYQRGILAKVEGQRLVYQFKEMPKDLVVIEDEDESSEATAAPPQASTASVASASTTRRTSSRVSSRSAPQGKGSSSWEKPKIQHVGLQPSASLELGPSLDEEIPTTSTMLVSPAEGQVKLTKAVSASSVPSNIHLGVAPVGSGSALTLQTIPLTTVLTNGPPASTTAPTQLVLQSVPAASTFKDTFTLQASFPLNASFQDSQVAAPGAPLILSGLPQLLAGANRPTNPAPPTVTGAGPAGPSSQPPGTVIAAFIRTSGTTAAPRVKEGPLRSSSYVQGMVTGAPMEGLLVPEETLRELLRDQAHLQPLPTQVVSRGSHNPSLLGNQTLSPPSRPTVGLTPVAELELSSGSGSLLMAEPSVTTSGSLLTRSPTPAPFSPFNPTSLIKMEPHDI
# Sequence of ETV5 (P41161 whole entry): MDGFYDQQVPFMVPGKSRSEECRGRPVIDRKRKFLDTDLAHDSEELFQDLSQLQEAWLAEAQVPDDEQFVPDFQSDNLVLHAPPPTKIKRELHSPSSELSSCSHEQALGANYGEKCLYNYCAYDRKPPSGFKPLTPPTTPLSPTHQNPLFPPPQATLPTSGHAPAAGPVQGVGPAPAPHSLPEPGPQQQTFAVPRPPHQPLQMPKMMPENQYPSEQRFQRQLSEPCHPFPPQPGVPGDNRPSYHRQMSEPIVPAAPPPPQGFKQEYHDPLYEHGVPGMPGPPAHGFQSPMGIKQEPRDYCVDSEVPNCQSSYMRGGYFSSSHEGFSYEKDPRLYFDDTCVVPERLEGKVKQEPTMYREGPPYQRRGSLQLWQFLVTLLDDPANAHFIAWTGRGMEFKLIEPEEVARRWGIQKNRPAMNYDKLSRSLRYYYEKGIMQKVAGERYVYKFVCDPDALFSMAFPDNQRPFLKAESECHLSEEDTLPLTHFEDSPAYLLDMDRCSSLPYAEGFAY
# Sequence of ETV6 (P41212 whole entry): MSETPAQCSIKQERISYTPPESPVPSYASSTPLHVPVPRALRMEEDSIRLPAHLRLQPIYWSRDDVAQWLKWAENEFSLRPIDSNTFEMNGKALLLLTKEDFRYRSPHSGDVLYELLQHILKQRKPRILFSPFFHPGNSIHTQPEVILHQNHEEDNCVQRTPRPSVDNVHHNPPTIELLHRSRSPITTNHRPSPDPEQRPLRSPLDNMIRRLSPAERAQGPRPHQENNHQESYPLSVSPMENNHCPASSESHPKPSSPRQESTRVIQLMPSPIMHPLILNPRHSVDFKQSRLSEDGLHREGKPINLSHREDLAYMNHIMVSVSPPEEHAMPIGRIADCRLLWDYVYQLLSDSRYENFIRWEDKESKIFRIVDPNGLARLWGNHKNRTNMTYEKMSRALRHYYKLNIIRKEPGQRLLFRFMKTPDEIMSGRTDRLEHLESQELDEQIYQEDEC
# Sequence of ETV1 (P50549 whole entry): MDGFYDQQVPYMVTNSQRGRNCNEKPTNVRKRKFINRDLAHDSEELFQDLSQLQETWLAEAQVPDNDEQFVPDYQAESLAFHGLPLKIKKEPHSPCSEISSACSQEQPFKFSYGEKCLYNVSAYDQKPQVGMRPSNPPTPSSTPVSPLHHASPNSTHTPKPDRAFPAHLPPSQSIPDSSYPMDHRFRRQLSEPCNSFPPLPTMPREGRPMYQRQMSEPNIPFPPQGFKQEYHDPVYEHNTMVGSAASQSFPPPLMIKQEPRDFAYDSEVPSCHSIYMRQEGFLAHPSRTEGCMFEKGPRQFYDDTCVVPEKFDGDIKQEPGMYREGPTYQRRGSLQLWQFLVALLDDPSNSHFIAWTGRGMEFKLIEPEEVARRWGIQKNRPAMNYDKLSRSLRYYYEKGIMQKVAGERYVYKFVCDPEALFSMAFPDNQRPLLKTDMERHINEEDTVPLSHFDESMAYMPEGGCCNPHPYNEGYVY
# Sequence of HSF1 (Q00613 whole entry): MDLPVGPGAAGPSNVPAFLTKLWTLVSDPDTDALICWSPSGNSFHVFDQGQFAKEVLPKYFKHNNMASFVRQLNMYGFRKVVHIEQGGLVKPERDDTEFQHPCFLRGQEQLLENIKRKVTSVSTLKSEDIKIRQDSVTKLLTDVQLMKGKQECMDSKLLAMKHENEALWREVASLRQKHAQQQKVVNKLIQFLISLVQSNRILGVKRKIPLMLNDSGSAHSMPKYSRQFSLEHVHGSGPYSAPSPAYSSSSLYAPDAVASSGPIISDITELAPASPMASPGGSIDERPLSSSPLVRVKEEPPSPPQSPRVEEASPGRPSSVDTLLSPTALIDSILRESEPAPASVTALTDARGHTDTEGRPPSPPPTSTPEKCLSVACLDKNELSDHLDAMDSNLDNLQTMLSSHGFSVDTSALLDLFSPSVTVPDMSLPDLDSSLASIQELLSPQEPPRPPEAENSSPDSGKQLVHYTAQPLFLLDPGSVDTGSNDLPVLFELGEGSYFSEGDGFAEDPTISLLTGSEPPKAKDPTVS
sequence,measurement,setting,value
CTGAAC,binding signal,FEV,"1.35 fold enrichment (6-mer frequency, TF over GST control)"
same,binding signal,ETV5,"1.41 fold enrichment (6-mer frequency, TF over GST control)"
same,binding signal,HSF1,"1.33 fold enrichment (6-mer frequency, TF over GST control)"
same,binding signal,SPIC,"1.31 fold enrichment (6-mer frequency, TF over GST control)"
same,binding signal,ELF4,"1.3 fold enrichment (6-mer frequency, TF over GST control)"
same,binding signal,ELK4,"1.44 fold enrichment (6-mer frequency, TF over GST control)"
same,binding signal,ETV2,"1.35 fold enrichment (6-mer frequency, TF over GST control)"
same,binding signal,ELF3,"1.44 fold enrichment (6-mer frequency, TF over GST control)"
same,binding signal,CRX,"1.23 fold enrichment (6-mer frequency, TF over GST control)"
same,binding signal,ETV1,"1.43 fold enrichment (6-mer frequency, TF over GST control)"
same,binding signal,ERF,"1.33 fold enrichment (6-mer frequency, TF over GST control)"
same,binding signal,ETV3L,"1.3 fold enrichment (6-mer frequency, TF over GST control)"
same,binding signal,ETS2,"1.32 fold enrichment (6-mer frequency, TF over GST control)"
same,binding signal,SPDEF,"1.47 fold enrichment (6-mer frequency, TF over GST control)"
same,binding signal,ETV7,"1.21 fold enrichment (6-mer frequency, TF over GST control)"
same,binding signal,ELF5,"1.41 fold enrichment (6-mer frequency, TF over GST control)"
same,binding signal,ETV3,"1.47 fold enrichment (6-mer frequency, TF over GST control)"
same,binding signal,ETV6,"1.29 fold enrichment (6-mer frequency, TF over GST control)"
